{
  "source": "PubChem BioAssay",
  "key": {"[1]": {"experiment": "growth inhibition of DIPG glioma cells, dose response, cell-based, SU-DIPG-XVII, MIPE5.0, CellTiter-Glo, qHTS (AID 1347060);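 as to AC50: cells exposed to compound for 48 hours before viability readout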", "settings": "SU-DIPG-XVII viability, CellTiter-Glo ATP luminescence"}, "[2]": {"experiment": "growth inhibition of DIPG glioma cells, dose response, cell-based, SU-DIPG-XIII, MIPE5.0, CellTiter-Glo, qHTS (AID 1347064; cut-off not given, nearly all actives have AC50 up to about 23 µM;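 as to AC50: cells exposed to compound for 48 hours before the viability read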)", "settings": "SU-DIPG-XIII viability, CellTiter-Glo ATP luminescence"}, "[3]": {"experiment": "viability loss in pontine glioma line – cell-based, SU-DIPG-XXV, MIPE5.0, CellTiter-Glo, qHTS, dose response (AID 1347065);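 also: cells exposed to compound for 48 hours before ATP readout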", "settings": "CellTiter-Glo ATP luminescence"}, "[4]": {"experiment": "SU-DIPG-XXV glioma cell viability, MIPE5.0 library, qHTS (AID 1347068; cut-off not given, nearly all actives have IC50 up to about 30 µM;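 as to IC50: cells exposed to compound for 48 hours before viability readout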)"}, "[5]": {"experiment": "JHH-DIPG-1 glioma cell viability, MIPE5.0 library, CellTiter-Glo luminescence, qHTS (AID 1347067);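 also: cells exposed to compound for 48 hours before readout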", "settings": "JHH-DIPG-1 glioma viability, CellTiter-Glo ATP luminescence"}, "[6]": {"experiment": "sensitizers of A549 cells to miR-34 induction, primary screen, imaging, A549 dox-inducible miR-34, nuclei and caspase counts (AID 1347080;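 active = compounds whose cell count with miR-34 switched on is under 0.7 times the count with it off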)", "settings": "A549 miR-34 inducible, Hoechst nuclei count, 48 h"}, "[7]": {"experiment": "survival rescue of mitochondrial mutant cells in low glucose, primary screen, MELAS cybrids, Rieske KO mouse fibroblasts, CellTiter-Glo (AID 1508586;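 active = mean z-score across replicates of 1.96 or higher in either the MELAS or the Rieske mutant cell line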;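 also: z relative to plate mean and SD of compound and empty wells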)"}, "[8]": {"settings": "stronger effect = lower value, cell number ratio, induced over uninduced"}, "[9]": {"settings": "measured here: relative caspase fold change +Dox/-Dox"}, "[10]": {"settings": "measured here: total cells with miR-34 induction, stronger effect = lower value"}, "[11]": {"settings": "measured here: total cells without miR-34 induction"}, "[12]": {"settings": "MELAS cybrid survival, CellTiter-Glo 48 h, stronger effect = higher value"}, "[13]": {"settings": "Rieske KO mouse fibroblast survival, CellTiter-Glo 72 h"}},
  "note": "Inconclusive results are not listed. Active and inactive are the calls of the source. Unless noted, the limit is not given here; nearly all actives have AC50 up to about 26 µM.",
  "data": [
    {"smiles": "Cc1c(F)ccc(C(=O)Nc2cc([N+](=O)[O-])ccc2N2CCN(C)CC2)c1Cl", "values": [
      {"measurement": "AC50", "setting": "[1]", "result": "26.3 µM (active)"},
      {"measurement": "outcome", "setting": "[2]", "result": "inactive"},
      {"measurement": "outcome", "setting": "[3]", "result": "inactive"},
      {"measurement": "outcome", "setting": "[4]", "result": "inactive"}
    ]},
    {"smiles": "CCOC(=O)[C@@]1(CCCCCCOc2ccc(Cl)cc2)CO1", "values": [
      {"measurement": "outcome", "setting": "[1]", "result": "inactive"},
      {"measurement": "outcome", "setting": "[2]", "result": "inactive"},
      {"measurement": "outcome", "setting": "[3]", "result": "inactive"},
      {"measurement": "outcome", "setting": "[4]", "result": "inactive"}
    ]},
    {"smiles": "C/C(=N\\NC(=O)c1cccc(S(=O)(=O)N2CCOCC2)c1)c1cc(Cl)ccc1O", "values": [
      {"measurement": "AC50", "setting": "[1]", "result": "18.6 µM (active)"},
      {"measurement": "AC50", "setting": "[2]", "result": "9.34 µM (active)"},
      {"measurement": "AC50", "setting": "[3]", "result": "16.6 µM (active)"},
      {"measurement": "outcome", "setting": "[4]", "result": "inactive"}
    ]},
    {"smiles": "CC(=NNC(=O)c1cccc(S(=O)(=O)N2CCOCC2)c1)c1cc(Cl)ccc1O", "values": [
      {"measurement": "AC50", "setting": "[1]", "result": "8.33 µM (active)"},
      {"measurement": "AC50", "setting": "[2]", "result": "6.61 µM (active)"},
      {"measurement": "AC50", "setting": "[3]", "result": "5.9 µM (active)"},
      {"measurement": "outcome", "setting": "[4]", "result": "inactive"}
    ]},
    {"smiles": "OC[C@H]1O[C@@H](S[C@@H]2O[C@H](CO)[C@H](O)[C@H](n3cc(-c4cccc(F)c4)nn3)[C@H]2O)[C@H](O)[C@@H](n2cc(-c3cccc(F)c3)nn2)[C@H]1O", "values": [
      {"measurement": "outcome", "setting": "[1]", "result": "inactive"},
      {"measurement": "outcome", "setting": "[2]", "result": "inactive"},
      {"measurement": "outcome", "setting": "[3]", "result": "inactive"},
      {"measurement": "outcome", "setting": "[4]", "result": "inactive"}
    ]},
    {"smiles": "Cc1ncc(NC(=O)c2ccc(CN3CCN(C)CC3)c(C(F)(F)F)c2)cc1Nc1nccc(-c2cccnc2)n1", "values": [
      {"measurement": "AC50", "setting": "[1]", "result": "23.5 µM (active)"},
      {"measurement": "AC50", "setting": "[2]", "result": "9.34 µM (active)"},
      {"measurement": "AC50", "setting": "[3]", "result": "18.6 µM (active)"},
      {"measurement": "outcome", "setting": "[4]", "result": "inactive"}
    ]},
    {"smiles": "Cc1cc(F)c(C(=O)Nc2cccc(-c3nncn3C(C)C)n2)cc1-n1cnc(C2CC2)c1", "values": [
      {"measurement": "AC50", "setting": "[1]", "result": "16.6 µM (active)"},
      {"measurement": "AC50", "setting": "[2]", "result": "18.6 µM (active)"},
      {"measurement": "AC50", "setting": "[3]", "result": "18.6 µM (active)"},
      {"measurement": "IC50", "setting": "[4]", "result": "18.6 µM (active)"}
    ]},
    {"smiles": "C=CC(=O)N1CC/C(=C\\c2ccc(F)c([N+](=O)[O-])c2)C(=O)/C(=C/c2ccc(F)c([N+](=O)[O-])c2)C1", "values": [
      {"measurement": "AC50", "setting": "[1]", "result": "0.0742 µM (active)"},
      {"measurement": "AC50", "setting": "[2]", "result": "0.059 µM (active)"},
      {"measurement": "AC50", "setting": "[3]", "result": "0.0934 µM (active)"},
      {"measurement": "IC50", "setting": "[4]", "result": "0.186 µM (active)"}
    ]},
    {"smiles": "COc1cccc(OCCCN)c1-c1cc(Nc2cnc(C#N)cn2)n[nH]1", "values": [
      {"measurement": "AC50", "setting": "[1]", "result": "0.0332 µM (active)"},
      {"measurement": "AC50", "setting": "[2]", "result": "0.0742 µM (active)"},
      {"measurement": "AC50", "setting": "[3]", "result": "0.059 µM (active)"},
      {"measurement": "outcome", "setting": "[4]", "result": "inactive"}
    ]},
    {"smiles": "C[C@@H](O)[C@@H]1NC(=O)[C@H](CCCCN)NC(=O)[C@@H](Cc2c[nH]c3ccccc23)NC(=O)[C@H](Cc2ccccc2)NC(=O)[C@@H](NC(=O)[C@H](N)Cc2ccccc2)CSSC[C@@H](C(=O)N[C@H](CO)[C@@H](C)O)NC1=O", "values": [
      {"measurement": "outcome", "setting": "[1]", "result": "inactive"},
      {"measurement": "outcome", "setting": "[2]", "result": "inactive"},
      {"measurement": "outcome", "setting": "[3]", "result": "inactive"},
      {"measurement": "outcome", "setting": "[5]", "result": "inactive"},
      {"measurement": "fold change", "setting": "[6]; [8]", "result": "0.862 (inactive)"},
      {"measurement": "fold change", "setting": "[6]; [9]", "result": 0.995},
      {"measurement": "cell count", "setting": "[6]; [10]", "result": 9290},
      {"measurement": "cell count", "setting": "[6]; [11]", "result": 10800},
      {"measurement": "z-score", "setting": "[7]; [12]", "result": "0.396 (inactive)"},
      {"measurement": "z-score", "setting": "[7]; [13]", "result": -0.498}
    ]},
    {"smiles": "COc1cc2ncnc(Oc3cccc(NC(=O)Nc4cc(C(C)(C)C(F)(F)F)on4)c3)c2cc1OC", "values": [
      {"measurement": "AC50", "setting": "[1]", "result": "5.9 µM (active)"},
      {"measurement": "AC50", "setting": "[2]", "result": "16.6 µM (active)"},
      {"measurement": "AC50", "setting": "[3]", "result": "10.5 µM (active)"},
      {"measurement": "AC50", "setting": "[5]", "result": "14.8 µM (active)"},
      {"measurement": "fold change", "setting": "[6]; [8]", "result": "0.934 (inactive)"},
      {"measurement": "fold change", "setting": "[6]; [9]", "result": 0.373},
      {"measurement": "cell count", "setting": "[6]; [10]", "result": 3270},
      {"measurement": "cell count", "setting": "[6]; [11]", "result": 3490},
      {"measurement": "z-score", "setting": "[7]; [12]", "result": "-0.488 (inactive)"},
      {"measurement": "z-score", "setting": "[7]; [13]", "result": 1.15}
    ]},
    {"smiles": "COc1cc([C@@H](CC(=O)O)c2ccc(C)c(CN3C[C@@H](C)Oc4ccccc4S3(=O)=O)c2)cc2nnn(C)c12", "values": [
      {"measurement": "outcome", "setting": "[1]", "result": "inactive"},
      {"measurement": "outcome", "setting": "[2]", "result": "inactive"},
      {"measurement": "outcome", "setting": "[3]", "result": "inactive"},
      {"measurement": "outcome", "setting": "[4]", "result": "inactive"}
    ]},
    {"smiles": "O=C(c1ccc(NS(=O)(=O)c2cccc3cccnc23)cc1)N1CCN(CC2CC2)CC1", "values": [
      {"measurement": "outcome", "setting": "[1]", "result": "inactive"},
      {"measurement": "outcome", "setting": "[2]", "result": "inactive"},
      {"measurement": "outcome", "setting": "[3]", "result": "inactive"},
      {"measurement": "outcome", "setting": "[4]", "result": "inactive"}
    ]}
  ]
}
